Laboratory results as given in the supplement of paper PMC6555819.

Assays:
Assay in all cases: PBM binding z-score (relative to random genomic background probes); higher = stronger binding; sequences stand for … in GC…GCGATTGACAGCGTAGAATGAAGG
[1] = test system: FXR:RXRa (NR concentration 270 nM, RXRa partner concentration 90 nM)
How it was run: (§1)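 Regression normalization was applied to scanned fluorescence from custom Agilent 4×180K protein-binding microarrays. Before scanning, arrays were incubated 1 h with ligand-free nuclear receptor dimers, and binding was detected with antibodies against each partner (one per run). Binding z-scores use the random background probes as reference.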

[2] = test system: LXRa:RXRa (NR concentration 270 nM, RXRa partner concentration 90 nM)
How it was run: as §1

[3] = test system: LXRa homodimer (NR concentration 270 nM)
How it was run: as §1

[4] = test system: LXRb:RXRa (NR concentration 270 nM, RXRa partner concentration 90 nM)
How it was run: as §1

[5] = test system: LXRb homodimer (NR concentration 270 nM)
How it was run: as §1

[6] = test system: PPARa:RXRa (NR concentration 270 nM, RXRa partner concentration 90 nM)
How it was run: as §1

[7] = test system: PPARg:RXRa (NR concentration 180 nM, RXRa partner concentration 90 nM)
How it was run: as §1

[8] = test system: PPARg:RXRa 270nM:90nM, anti-RXR (NR concentration 270 nM, RXRa partner concentration 90 nM)
How it was run: as §1

[9] = test system: PPARg:RXRa 30nM:10nM, anti-RXR (NR concentration 30 nM, RXRa partner concentration 10 nM)
How it was run: as §1

[10] = test system: PPARg:RXRa 90nM:30nM, anti-RXR (NR concentration 90 nM, RXRa partner concentration 30 nM)
How it was run: as §1

[11] = test system: PPARg:RXRa DBDmut IVT, anti-RXR (DBD mutation: RXRa K156A/R161A, NR concentration 270 nM, RXRa partner concentration 90 nM)
How it was run: as §1

[12] = test system: PPARg:RXRa IVT, anti-PPARg (NR concentration 270 nM, RXRa partner concentration 90 nM)
How it was run: as §1

[13] = test system: PPARg DBDmut:RXRa IVT, anti-PPARg (DBD mutation: PPARg1 K132A/R137A, NR concentration 270 nM, RXRa partner concentration 90 nM)
How it was run: as §1

[14] = test system: PPARg DBDmut IVT, anti-PPARg (DBD mutation: PPARg1 K132A/R137A, NR concentration 270 nM)
How it was run: as §1

[15] = test system: PPARg homodimer (NR concentration 180 nM)
How it was run: as §1

[16] = test system: PXR:RXRa (NR concentration 270 nM, RXRa partner concentration 90 nM)
How it was run: as §1

[17] = test system: PXR homodimer (NR concentration 270 nM)
How it was run: as §1

[18] = test system: RARa:RXR (NR concentration 270 nM, RXRa partner concentration 90 nM)
How it was run: as §1

[19] = test system: RARa homodimer (NR concentration 270 nM)
How it was run: as §1

[20] = test system: RARb:RXRa (NR concentration 270 nM, RXRa partner concentration 90 nM)
How it was run: as §1

Sequence	PBM binding z-score [1]	PBM binding z-score [2]	PBM binding z-score [3]	PBM binding z-score [4]	PBM binding z-score [5]	PBM binding z-score [6]	PBM binding z-score [7]	PBM binding z-score [8]	PBM binding z-score [9]	PBM binding z-score [10]	PBM binding z-score [11]	PBM binding z-score [12]	PBM binding z-score [13]	PBM binding z-score [14]	PBM binding z-score [15]	PBM binding z-score [16]	PBM binding z-score [17]	PBM binding z-score [18]	PBM binding z-score [19]	PBM binding z-score [20]
AGAACGAGGGCAAGGAGTTGATAGCACGGGTGGC	0.193	0.0802	-0.479	-0.441	-0.879	1.2	1.25	1.06	-0.111	0.543	2.54	2.09	1.19	-0.462	0.0784	0.742	1.54	0.14	-0.0474	2.15
CCTACTGGGCCAAAAAGGTCTTTGATGCCGATAA	-0.753	-0.556	-0.512	-0.343	-1.15	0.669	0.196	1.01	-0.425	0.203	3.45	2.65	-0.719	-0.578	-0.284	-0.31	-0.67	-0.184	-0.777	0.422
TCTTGTATATCAAAGGTTAAGAAAGCCGAAGCCT	1.57	2.66	1.24	2.13	0.723	3.79	6	6.59	6.78	7.96	1.87	2.65	0.898	0.823	1.29	1.93	0.544	2.96	0.898	2.22
TCTTGTAGATCAGAGGTTAAGAAAGCCGAAGCCT	0.507	1.04	-0.0177	1.4	-0.128	2.87	4.35	5.58	4.79	5.63	1.58	2.04	0.138	0.179	0.818	0.951	-0.359	1.48	-0.453	0.915
CAAACTAGGTCATGAAAGGTCAAAGTCGAATGAC	7.56	8.15	8.41	7.23	2.86	6.78	9.71	8.12	6.46	8.38	8.27	8.84	5.43	7.62	9.18	7.23	2.71	7.33	4.32	5.36
CGAACTAGGGCAAGGACAGTGAATCTCCGCACGC	0.00807	-0.366	0.0437	-0.81	-0.814	1.76	2.96	3.03	0.479	1.87	7	6.14	0.631	-0.116	-0.153	-0.332	-0.43	-0.371	-0.534	1.59
TAGCCTAGGTCATTGGGCCAGTACAGTACGCATC	4.4	3.61	1.04	2.35	0.354	3.83	3.38	3.78	0.72	2.63	2.86	3.89	-0.0279	0.0815	1.12	1.71	-0.112	2.12	-0.528	3.67
GCGACTGGGGCATCAGCCGGTTACCATAACTTAA	-0.764	-0.553	-0.599	-0.35	-1.65	0.18	0.552	0.636	-0.73	-0.0776	3.39	2.34	-1.15	-1.34	-0.348	-0.89	-0.327	-0.651	-1.07	0.332
